Measured values from PubChem BioAssay AID492997 (Johns Hopkins Ion Channel Center, 2010).
The whole screen tested about 4,900 compounds, of which about 2,000 (41%) were called active.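 Rule for the calls: active = thallium signal drop beyond 5 SD of the untreated control mean, on both duplicate plates; inactive = the rest.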 So high a share suggests a set chosen from earlier hits. These entries were drawn from the full list.

experiment: nonspecific activity without KCNK9 expression – cell-based, second counter screen, non-induced KCNK9-HEK293, counter-screen for KCNK9 inhibitor project, confirmation (AID 492997); conditions: non-induced KCNK9-HEK293, FluxOR thallium flux, at 10 µM; hits give high values;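 for inhibition: plate controls were buffer only IC0 wells for no effect and SID17386958 at its maximal inhibitory level for full effect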

Row | Structure (SMILES) | inhibition
1 | CCCCC(=O)Nc1ccccc1N1CCN(c2ccc(F)cc2)CC1 | 43% (active)
2 | CC(C)(C)SCCSC1=CC(=O)CC(c2ccccc2)C1 (stereo not given) | inactive
3 | CC1=NN(c2cccc(Cl)c2)C(=O)C12CC(C)=C(C)CS2 (stereo not given) | 40.5% (active)
4 | O=C(CSCc1ccc(Br)cc1)Nc1ccc(S(=O)(=O)N2CCCCCC2)cc1 | inactive
5 | Cc1cc(OC(C)C(=O)Nc2ccc(S(=O)(=O)Nc3onc(C)c3C)cc2)cc(C)c1Cl (stereo not given) | inactive
6 | CC1(C)CC(N2CCN(C(c3ccccc3)c3ccccc3)CC2)=CC(=[N+]2CCCCC2)C1 | 36% (active)
7 | O=C(CNCCC1=CCCCC1)Nc1ccccc1N1CCCCCC1 | 38.5% (active)
8 | CCOC(=O)N/N=C/c1cn(Cc2ccccc2Cl)c2ccccc12 | 25.5% (active)
9 | Cc1cccc(C(=O)Nc2ccccc2N2CCN(c3ccc(F)cc3)CC2)c1 | 29.5% (active)
10 | Cc1[nH]c2ccccc2c1CCN(Cc1cccs1)C(=S)NC(C)(C)C | inactive
11 | COc1cc(Cl)c(C)cc1NC(=O)CSc1nnc(-c2ccco2)n1CC(C)C | 25.5% (active)
12 | Cc1csc(Nc2ccc(Cl)cc2)[n+]1-c1ccc(Cl)cc1 | inactive
13 | O=C1/C(=C/c2ccc(F)cc2)SC(=S)N1NS(=O)(=O)c1ccccc1 | inactive
14 | CCOc1ccc(C(C)C)cc1S(=O)(=O)n1nc(C)cc1C | 39.5% (active)
15 | Cc1ccccc1N1CCN(Cc2nc(Cc3ccccc3F)no2)CC1 | inactive
16 | Cc1cccc(NC(=O)CN2CCCN(S(=O)(=O)c3ccc(Br)s3)CC2)c1 | 39.5% (active)
17 | O=C(Cn1cc(C(=O)c2cccs2)c2ccccc21)NCc1cccs1 | 29.5% (active)
18 | CC(Oc1ccc2ccccc2c1)C(=O)NNC(=S)NC(=O)c1ccco1 (stereo not given) | inactive
19 | Cc1ncoc1C(=O)N1CCCC(C(=O)c2ccc3c4c(cccc24)CC3)C1 (stereo not given) | inactive
20 | CCCCn1ccnc1C(=O)c1cccc(S(=O)(=O)N2c3ccccc3CC2C)c1 (stereo not given) | 46.5% (active)
21 | O=C1CC(NNc2ccccc2)C(=O)N1c1cccc(Cl)c1 (stereo not given) | inactive
22 | COc1ccc(C2Nc3ccccc3C(=O)N2Cc2ccccc2)cc1Cn1nnc2ccccc21 (stereo not given) | 39% (active)
23 | O=C(Nc1ccc(S(=O)(=O)N2CCCCC2)cc1)C1CCN(C(=O)c2ccc(F)cc2)CC1 | inactive
24 | COc1ccc(C2CC(c3cccs3)=NN2c2ccccc2)cc1 (stereo not given) | 34% (active)
25 | C=CCc1cc(S(=O)(=O)c2ccc(O)c(CC=C)c2)ccc1O | 26% (active)

Row | Structure (SMILES) | inhibition
26 | CCOC(=O)N1CCN(C(=O)COc2ccc3oc4c(c3c2)CCCC4)CC1 | inactive
27 | COc1ccc(CCNc2ncnc3c2nnn3Cc2ccccc2)cc1 | inactive
28 | Cc1cc2ccccn2c1C(=O)c1cccc(F)c1 | inactive
29 | O=C(NC(=S)Nc1ccccc1C(=O)O)c1ccc(-c2ccc(Br)cc2)o1 | inactive
30 | C=CCOc1ccc(/C=N/NC(=O)C(C)Sc2ccccn2)cc1OCC (stereo not given) | 39% (active)
31 | Cc1ccc(C2=Nc3c(ccc4ccccc34)C(c3ccncc3)=NN2)cc1 | inactive
32 | CCOC(=O)CSc1nc2c(sc(=S)n2CCc2ccccc2)c(=O)n1Cc1ccco1 | 35.5% (active)
33 | C=CCN(N=Nc1cccc([N+](=O)[O-])c1)c1cccc([N+](=O)[O-])c1 | 39% (active)
34 | CCCCCC(O)c1cccc(OCc2ccc3ccccc3n2)c1 (stereo not given) | 38.5% (active)
35 | Cc1cccc(NC(=O)c2sc3nc4c(c(-c5ccco5)c3c2N)CCC4)c1 | 38.5% (active)
36 | FC(F)(F)c1cc(-c2ccco2)nc(NCc2ccc(Cl)cc2)n1 | 60.5% (active)
37 | CCOC(=O)c1c(NC(=O)CSc2cn(CC)c3ccccc23)sc2c1CCC2 | inactive
38 | O=C(Oc1ccc(Br)cc1C(=S)N1CCOCC1)c1cccc([N+](=O)[O-])c1 | inactive
39 | CCCOc1ccc2c3c(c(=O)oc2c1OCCC)CCC3 | 48.5% (active)
40 | O=C(Nc1ccc2c(c1)CCC2)c1cccc(S(=O)(=O)Nc2ccccc2Cl)c1 | inactive
41 | O=C(CSCc1ccc(Cl)cc1)N1CCN(Cc2ccc3c(c2)OCO3)CC1 | inactive
42 | COc1cccc(COC(=O)C2CCN(S(=O)(=O)c3ccc(Cl)cc3)CC2)c1OC | inactive
43 | COc1ccc(C(=O)C2CCCN(C(=O)c3ccc(OC)o3)C2)c(C)c1 (stereo not given) | inactive
44 | Clc1ccc(COn2c(-c3ccc(Cl)cc3Cl)nc3ncccc32)cc1 | 45% (active)
45 | O=C(NCCCc1ccccc1)c1cc(COc2c(F)cccc2F)on1 | inactive
46 | COc1ccc([N+](=O)[O-])cc1-c1nc2ccccc2nc1-c1ccccc1 | 37% (active)
47 | COc1cccc(-c2cc3nc4c(c(N5CCC6(CC5)OCCO6)n3n2)CCCC4)c1 | 27% (active)
48 | Fc1cccc(Cl)c1CSc1ccc(-c2ccco2)nn1 | 32% (active)
49 | C/C(=N\NC(=S)Nc1ccc(C)cc1)c1cc2ccccc2o1 | inactive
50 | COc1cccc2cc(C(C)N(CCCN3CCOCC3)C(=O)Nc3ccc(Cl)cc3)oc12 (stereo not given) | 28.5% (active)

Row | Structure (SMILES) | inhibition
51 | O=C(OCC(=O)N(CCc1ccccc1)Cc1ccccc1)c1ccccc1[N+](=O)[O-] | inactive
52 | CCOc1ccc2[nH]c(=O)c(CN(Cc3nnnn3CCc3ccccc3)CC3CCCO3)cc2c1 (stereo not given) | inactive
53 | COc1cc(Cl)ccc1OCc1cc(C(=O)N2CC[C@@H]3CCCC[C@H]3C2)no1 | inactive
54 | O=c1cc(CN2CCN(c3cccc(Cl)c3)CC2)c2cc3c(cc2o1)CCCC3 | inactive
55 | Cc1ccc(C2=NN(C)c3nc4ccccc4n3C2)cc1 | inactive
56 | O=C1c2ccccc2C2=Nc3ccccc3SC(c3ccccc3F)C12 (stereo not given) | 45.5% (active)
57 | COc1cccc(C(=O)NCCSc2ccc(Br)cc2)c1 | inactive
58 | CCOC(=O)[C@@H]1[C@H]2COc3ccc(Br)cc3[C@H]2N2C(=O)N(c3ccc(Cl)cc3)C(=O)[C@@]12C | 36% (active)
59 | COc1ccc(CCNC(=O)c2ccccc2OCc2ccccc2)cc1 | 40% (active)
60 | COc1cccc(COc2ccc(N(C)S(=O)(=O)c3ccccc3)cc2)c1 | 49.5% (active)
61 | CCOC(=O)C(C)Sc1nc2ccccc2c(=O)n1CC1CCCCC1 (stereo not given) | 31.5% (active)
62 | COC(=O)Cn1cnc2scc(-c3ccc(C)c(C)c3)c2c1=O | inactive
63 | O=C(COC(=O)c1ccccc1)Nc1ccccc1Sc1ccccc1 | 34.5% (active)
64 | Cc1nn(CC(=O)Nc2nc3ccccc3s2)c(C)c1[N+](=O)[O-] | 33.5% (active)
65 | CCCCCCCCCCOC(=O)Cn1c(COc2ccc(C)cc2)[n+](C)c2ccccc21 | inactive
66 | CC1CCN(C(=O)c2ccc(CSc3ccc(Cl)cc3)cc2)CC1 | 36% (active)
67 | O=C1CC(c2ccccc2)=NN1c1ccc([N+](=O)[O-])cc1 | inactive
68 | COc1cccc(-c2nn(C)c3sc(C(=O)N4CCN(c5ccccc5)CC4)cc23)c1 | inactive
69 | COc1ccccc1/C=C/C=N/n1c(-c2ccc(Cl)cc2Cl)n[nH]c1=S | inactive
70 | Cc1ccc(S(=O)(=O)N2CCN(C(=O)COC(=O)c3c(C)cc(C)cc3C)CC2)c(C)c1 | inactive
71 | CCCCCCCCn1c2c(c(=N)c3c1CCC3)CCCC2 | 27% (active)
72 | CCOC(=O)C1=C(C)Nc2sc(C(=O)c3ccc(Br)cc3)c(N)c2C1c1ccc(C(=O)OC)cc1 (stereo not given) | 32.5% (active)
73 | O=C(NCCc1ccccc1)c1ccc2c(c1)N(Cc1ccccc1)CCS2 | 29% (active)
74 | CCOc1ccc(OCc2ccc(C(=O)Nc3cccc(C)n3)o2)cc1 | inactive
75 | COc1cccc(OC)c1C(=O)Nc1sc2c(c1C(N)=O)CCCC2 | inactive

Row | Structure (SMILES) | inhibition
76 | CCc1cccc(C)c1N(C(=O)Cn1c(CO)nc2ccccc21)C(C)COC (stereo not given) | 33% (active)
77 | COc1ccccc1NC(=O)CSc1nc2sc(C)c(C)c2c(=O)n1Cc1ccco1 | 38.5% (active)
78 | COc1ccc(NC(=O)CN(C)CC(=O)Nc2cccc(C(F)(F)F)c2)cc1 | inactive
79 | Clc1cccc(-c2nc3nc4ccccc4nc3n2Cc2ccco2)c1 | inactive
80 | Cc1ccc(NC(=O)c2cc([N+](=O)[O-])ccc2Cl)c(O)c1 | 32% (active)
81 | CCCC(=O)n1nc(NCc2ccc(OC)cc2)nc1NCc1ccc(OC)cc1 | inactive
82 | Cc1ccc(C(=O)c2c(NC(=O)c3ccccc3)sc(C)c2C)cc1 | inactive
83 | Cc1cc(C)cc(NC(=O)CSCc2cnn(-c3ccccc3)c2-n2cccc2)c1 | inactive
84 | CCOc1cccc(OCCCOc2cccc3cccnc23)c1 | inactive
85 | Cc1ccc(CN(N=Nc2nonc2N)c2nonc2N)c(C)c1 | 43.5% (active)
86 | CCCCNC(=S)N/N=C1\CCCCc2ccccc21 | inactive
87 | COc1ccccc1C(c1nnnn1C(C)(C)C)N1CCN(Cc2ccccc2)CC1 (stereo not given) | 37.5% (active)
88 | Cc1cccc(N(C)C(=O)CN2C(=O)COc3ccc(S(=O)(=O)N4CCCCCC4)cc32)c1 | inactive
89 | O=C(Cc1ccccc1)n1nc(-c2ccccc2)nc1NCc1ccco1 | 33% (active)
90 | Cc1cc2ccccn2c1C(=O)c1cccc(S(=O)(=O)N2CCOCC2)c1 | inactive
91 | Cc1ccnc(N2CCN(C(=O)CSc3nc4ccccc4nc3N3CCCCC3)CC2)c1 | inactive
92 | O=S(=O)(c1ccc(F)cc1)N1CCN(Cc2ccccc2C(F)(F)F)CC1 | inactive
93 | COc1ccc2c(c1)C(c1cccs1)=NNC(c1cccnc1)=N2 | 24.5% (active)
94 | COc1cc(C(CCN2CCN(c3ccccc3)CC2)c2c(OC)cc(OC)c3ccc(=O)oc23)cc(OC)c1OC (stereo not given) | inactive
95 | O=C(NNc1ccccc1Cl)C(O)(c1cccc(C(F)(F)F)c1)c1cccc(C(F)(F)F)c1 | inactive
96 | CC(C)(C)C1CCC(C(=O)NCC(c2cccs2)N2CCOCC2)CC1 (stereo not given) | inactive
97 | COC(C(=O)Nc1ccc(S(=O)(=O)Nc2ccc(C)c(C)c2)cc1)c1ccccc1 (stereo not given) | inactive
98 | COc1ccc(C(C)=O)cc1COc1ccc(Cl)c(C)c1 | 37% (active)
99 | COc1ccc(OC)c(-c2csc(-c3cccs3)n2)c1 | 26.5% (active)
100 | CC(C)CC(COCc1ccc(Cl)cc1)N1CCN(C(=O)c2ccc(C(F)(F)F)cc2)CCC1=O (stereo not given) | 29.5% (active)
